Shown are actives, neighbours in structure and some others; about 6.5% of the full set was active somewhere.
FMDV antiviral = High Throughput Screening for Foot and Mouth Disease Virus Antivirals | FMDV antiviral cell-based qHTS | Potency, µM (series often up to 57.9 µM), without a hit: at the top dose activity change, negative = inhibition, hits mostly inhibitors | actives 1.2% (n = 410,000); calls by dose curve; tested in HEK293T cells; also: read-out not given here; potency is read from the fitted curve at half-maximal effect; nearly all actives have a fitted effect of over 45% in size
Vaccinia mCherry = qHTS for Stage-Specific Inhibitors of Vaccinia Orthopoxvirus: mCherry Reporter Primary qHTS; actives 0.63% (n = 310,000); AID 720579, 2013; Vaccinia virus mCherry reporter infection, fluorescence; Potency, µM (top dose mostly 36.5 µM), without a hit: at the highest dose activity change, negative = inhibition, actives largely listed as inhibitors; calls by dose curve; tested in A549 cells; also: potency is read from the fitted curve at half-maximal effect; nearly all actives have a fitted effect of over 35% in size
Lassa entry inh = qHTS for Inhibitors of binding or entry into cells for Lassa Virus | actives 1.2% (n = 300,000) | AID 540256, 2011 | Lassa virus pseudotype entry inhibition, cell reporter | Potency, µM (series often up to 37.9 µM), inactives show top-dose activity change, negative = inhibition, actives largely listed as inhibitors; calls by dose curve; tested in HEK293 cells; also: potency is read from the fitted curve at half-maximal effect; nearly all actives have a fitted effect of over 50% in size
VACV Venus inh = qHTS for Stage-Specific Inhibitors of Vaccinia Orthopoxvirus: Venus Reporter Primary qHTS | actives 0.46% (n = 330,000) | AID 720580, 2013 | Vaccinia virus Venus reporter expression, fluorescence | Potency, µM (series often up to 36.5 µM), for inactives: top-dose activity change, negative = inhibition, most hits filed as inhibitors; calls by dose curve; tested in A549 cells; also: potency is read from the fitted curve at half-maximal effect; nearly all actives have a fitted effect of over 30% in size
HCMV antiviral = qHTS Assay for inhibitors of the human cytomegalovirus (HCMV); actives 4.5% (n = 410,000); AID 1259415, 2018; HFF cells, HCMV-luciferase reporter, 72 h; active compounds read low; activity change, negative = inhibition, % at 57.5 µM; in the data active = activity change below about -60%; inconclusive = no clear call, values can overlap the other calls; inactive = above about -39%
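HFF cells seeded 16 h at 37C, treated with compounds, infected with luciferase-reporter HCMV at MOI 1 PFU/cell; luciferase read at 72 h post infection, normalized to buffer-only and Salinomycin controls.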
Marburg entry inh = qHTS for inhibitors of binding or entry into cells for Marburg Virus. Marburg virus pseudotyped entry inhibition, cell reporter. Potency, µM (series often up to 37.8 µM), for inactives: at the top dose activity change, negative = inhibition, hits mostly inhibitors. actives 1.8% (n = 300,000). AID 540276, 2011; calls by dose curve; tested in HEK293 cells; also: potency is read from the fitted curve at half-maximal effect
Numbers without * were called inactive; i = inactive; ? = inconclusive; nt = no result given; + = active, no number; [ ] = remark or other dose. % is scaled to controls: 0 for no effect and ±100 for the full control effect.

SMILES	FMDV antiviral	Vaccinia mCherry	Lassa entry inh	VACV Venus inh	HCMV antiviral	Marburg entry inh
CCCCNC(=O)C(NC(=O)c1ccc(-c2ccccc2)cc1)C(=O)c1ccccc1 (centres undefined)	22%	-9%	nt	-15%	-81*	nt
CC(C)(C)NC(=O)C(c1ccc(O)cc1)N(Cc1ccccc1)C(=O)CCC(=O)Nc1nccs1 (centres undefined)	-2%	-11%	-10%	-11%	-20	-28%[46.1 µM]
Oc1ccc(Nc2nc(N3CCCC3)c3ccccc3n2)cc1	-28%	?	?	8.9µM*	-66*	11µM*
O=C(NNc1nc2c(F)cccc2s1)c1ccccc1	8%	nt	nt	nt	-39	nt
CCOC(=O)c1c(-n2c(C)cc(/C=C3\C(=O)NC(=O)N(C)C3=O)c2C)sc2c1CCCC2	-9%	nt	?	nt	-34	?
CCCOc1ccc(CSCCNC(=S)Nc2ccccc2)cc1	0%	i	?	-23%	-37	?
CCN(C(=O)CN1C(=O)NC2(CCc3ccccc32)C1=O)C1CCCCC1 (centres undefined)	-9%	-9%	11%	-6%	-100*	11%
CC1=NN(c2ccccc2)C(=O)/C1=C\c1cc(C)n(-c2ccccc2)c1C	16%	-14%	4%	-1%	?	19%
COC(=O)/C=C\c1cc(O)ccc1O	9%	nt	nt	nt	nt	nt
Cc1c(C(=O)Nc2ccc(-c3nnc4n3CCCCC4)cc2)oc2c1ccc1ccccc12	?	14µM*	?	?	?	?
O=C(/C=C/c1cccnc1)c1cccc(O)c1	-29%	-9%	?	-8%	25	?
CC(C)c1ccc(NC(=O)c2ccc3c(c2)CCCN3S(C)(=O)=O)cc1	10µM*	?	-24%[46.1 µM]	?	-74*	?
CCN(CCOC(=O)Nc1ccc(Cl)cc1)C(=O)Nc1ccc(Cl)cc1	nt	nt	nt	nt	9	nt
CC(C)=CCN1C(=O)C2(CC(C)=C[C@@H](C)O2)c2c(Br)cccc21 (some centres undefined)	nt	nt	nt	nt	nt	11%[14.2 µM]
O=[N+]([O-])c1ccc(O)c(/C=N/Nc2ncnc3c2cnn3-c2ccccc2)c1	27%	nt	nt	nt	-99*	nt
Cc1cc(=O)c(C(=O)O)c(C)n1-c1ccccc1	0%	-7%	25%	-10%	-62*	6%
Cc1nc2cnc(Oc3ccccc3)nc2n(Cc2cccs2)c1=O	-20%	nt	nt	nt	nt	nt
Oc1ccccc1C1C=C(c2ccc3c(c2)OCO3)NC(c2cccc(Cl)c2)N1 (centres undefined)	nt	28%	nt	-6%	nt	nt
COc1ccc(CN(C)c2ccc(-c3nc(C)no3)cc2[N+](=O)[O-])cc1	?	-18%	8%[46.1 µM]	-18%	-8	-10%[46.1 µM]
O=C(Cc1ccc(OCc2ccccc2)cc1)NO	nt	31%	nt	-6%	nt	nt
NC(c1csc(Nc2cnccn2)n1)C1CCCCC1 (centres undefined)	0%	-21%	nt	-11%	-68*	nt
CC(NC(=O)/C(=C/c1ccc(OC(F)F)cc1)c1ccccc1)c1ccccc1 (centres undefined)	?	?	-23%	?	-79*	?
Fc1ccc(NN2CCOCC2)cc1-c1noc2ccccc12	nt	nt	nt	nt	-5	nt
COc1cc(C(=O)NC2CCN(C)CC2)ccc1Nc1ncc2c(n1)N(C1CCCC1)CCC(=O)N2C(C)C	-1%	?	nt	?	nt	nt
CCOc1ccc(C=Nc2ccc(/C=C/c3ccnc4ccccc34)cc2)cc1OCC	nt	20%	nt	-9%	nt	nt
SMILES	FMDV antiviral	Vaccinia mCherry	Lassa entry inh	VACV Venus inh	HCMV antiviral	Marburg entry inh
O=c1nc2n(c3ccc([N+](=O)[O-])cc13)CCCCC2	4%	-8%	1%	4%	94	12%[46.1 µM]
O=C(CN1C(=O)c2ccccc2S1(=O)=O)c1ccccc1Cl	nt	nt	nt	nt	-86*	nt
COc1ccc2c(c1)C(=O)CC2	nt	-9%	nt	-4%	nt	nt
N#CC(C#N)=NNc1ccc(S(=O)(=O)N2CCCC2)cc1	32µM*	i	28%	-11%	-11	?
Cc1cc(-n2c(C)cc(C(=O)CSc3nnnn3-c3ccccc3)c2C)no1	-27%	-17%	?	-9%	-10	-21%
Cc1ccc(NC(=O)Cn2c(=O)n(Cc3ccc4c(c3)OCO4)c(=O)c3ccccc32)c(C)c1	-24%	-15%	7%[46.1 µM]	-6%	-4	?
O=C(CSc1nc(Nc2ccc(F)cc2)c2ccccc2n1)c1ccc(F)cc1	-23%	-10%	-31%[46.1 µM]	-13%	30	nt
Nc1nc(SCc2ccc(F)cc2)ns1	35%	i	?	-12%	-74*	-5%[46.1 µM]
OC(CNCC(c1ccc(Cl)cc1Cl)c1c[nH]c2ccccc12)c1ccccc1 (centres undefined)	?	?	?	?	-108*	7.9µM*
CC(=O)c1ccc(-c2ccc3c4c(ccc3c2)OC(CNC(=O)[C@@H]2CCCN2C(C)=O)C4)s1 (some centres undefined)	19%	-3%	nt	-17%	nt	nt
Cc1occc1C(=O)N/N=C/c1ccc(-c2ccccc2)cc1	-2%	-8%	7.9µM*	-8%	61	?
Cc1ccc(S(=O)(=O)CC(=O)Nc2ccccn2)cc1	-2%	-15%	1%[46.1 µM]	-19%	-63*	-20%[46.1 µM]
Clc1ccc(-c2nnc(CSc3nnc(-c4cccs4)n3Cc3ccccc3)o2)cc1	?	nt	?	nt	-88*	?
Cn1nc(-c2ccccc2)nc2c(=O)n(C)c(=O)nc1-2	nt	1µM*	nt	1µM*	nt	nt

Source: PubChem (National Center for Advancing Translational Sciences (NCATS))
